Activity calls are given as the source filed them. The call rests on the fitted dose curve.

The values that follow come from PubChem BioAssay (Tox21).
On the % scale 0 is the no-effect control and ±100 the full control effect.

The nature of the assay: G protein-coupled receptor (GPCR) small molecule agonists, calcium flux assay: HEK293 wild type cell line counter screen (AID 1920065). The settings on record: HEK293 WT calcium flux, fluorescence, agonist mode; series mostly up to 57.6 µM; activation: at the top concentration. From the text: U.S. Tox21 Program National Center for Advancing Translational Sciences [NCATS] Division of Preclinical Innovation [DPI] U.S. Environmental Protection Agency [EPA] National Institutes of Environmental Health Sciences [NIEHS] National Toxicology Program [NTP] U.S. Food and Drug Administration [FDA] Assay overview: The increased intracellular calcium release that occurred upon G protein-coupled receptor (GPCR) activation led to the frequent use of calcium flux assays to detect GPCR activation. For the purpose of studying and screening compounds that may activate GPCR, receptor-overexpressing models were typically generated using Hek293 wild-type (WT) cells. In order to eliminate the compounds that may have induced calcium release for non-specific activation, a counter-assay utilizing calcium flux on Hek293 WT cells was performed. The data were formulated in order to serve as a control for any calcium flux detection utilizing Hek293 cells with either GPCR overexpression or gene modification. The procurement of Hek293 WT cells from ATCC. Fluorescence intensity can be utilized to determine the activation of the compound in a calcium flux assay. As a counter control, this cell line was utilized to screen the Tox21 10K compound library.
Assay Protocol Summary: Hek293 cells were dispensed at 1500cells/4uL/well in 1536-well black wall/clear bottom plates using a multidrop dispenser. After the assay plates were incubated at a 37 C/5% CO2 incubator for 18 hours, 4 uL of Calcium Dye Solution was added to each well. The plates were incubated at 37 C for 1 hour. For agonist mode, 23 nL of compounds dissolved in DMSO, positive control (ATP) or DMSO only was transferred to the assay plate by a pin tool station. The fluorescence intensity in the plates was measured using FDSS 7000EX kinetic plate reader with a filter set of Ex/Em=480/540 for 3 min at 1 sec intervals. Each test compound was measured at 15 concentrations and in triplicates.
With `C/C=C/C(=O)CC`, the activation is 0.719% [at 11.8 µM] (inactive).

Consider `COC(C)(C)CCCC(C)CC=O` (stereo not given), for which the “activation” value is -0.11% (inactive).

On to `CCCN(CCC)C(=O)C(CCC(=O)OCCCN1CCN(CCOC(=O)Cc2c(C)n(C(=O)c3ccc(Cl)cc3)c3ccc(OC)cc23)CC1)NC(=O)c1ccccc1` (stereo not given), for which the “activation” value was 0.534% [at 26.5 µM] (inactive).

Take `CC(C)(C)OC(=O)N1C[C@@H](F)C[C@H]1C(=O)O`: the “activation” value was -0.317% (inactive).

As to `O=C(Nc1ccccc1)c1cc([N+](=O)[O-])ccc1Cl`, the “activation” value is -0.678% (inactive).

Turning to `O=C1OC(O)C(C(Cl)Cl)=C1Cl` (stereo not given), the “activation” value is -0.577% (inactive).

As for `CC(C)OCC1CO1` (stereo not given), the “activation” value was 0.504% (inactive).

For `CCCCCCCCCOC(C)=O`, the “activation” value is -0.0939% (inactive).

`CCOC(=O)c1ccccc1O`: the “activation” value was -0.911% [at 26.5 µM] (inactive).

As to `Cc1c(N)cccc1[N+](=O)[O-]`, the “activation” value is -0.197% (inactive).

For the molecule `Nc1cc(S(=O)(=O)O)ccc1O`, the “activation” value was -0.208% (inactive).

As to `FC(F)OC(Cl)C(F)(F)F` (stereo not given), the “activation” value was -0.957% (inactive).

Consider `CCc1cccc(CC)c1N(COC)C(=O)CS(=O)(=O)O`, for which the “activation” value is -0.0267% (inactive).

As for `CO[C@@H]1[C@@H](OC(N)=O)[C@@H](O)[C@H](Oc2ccc3c(O)c(NC(=O)c4ccc(O)c(CC=C(C)C)c4)c(=O)oc3c2C)OC1(C)C`, the “activation” value is 0.865% [at 26.5 µM] (inactive).

Regarding `CC(CO)(CO)C(=O)O`, the “activation” value is -0.12% (inactive).

`O=C1OCCN1/N=C/c1ccc([N+](=O)[O-])o1`: the “activation” value is -0.0095% [at 26.5 µM] (inactive).

With `COC(=O)c1ccc(NC(C)=O)cc1OC`, the “activation” value was -0.529% [at 26.5 µM] (inactive).

Consider `CC(COC(C)(C)C)OCCCO` (stereo not given), for which the “activation” value is 0.0537% (inactive).

For the molecule `CCCCCCCCCCCCCCCCCl`, the activation was 0.033% [at 11.8 µM] (inactive).

Take `O=[N+]([O-])c1ccc(CO)cc1`: the “activation” value is 0.298% (inactive).

Turning to `CCOC(=O)OCC/C(SC(=O)OCC)=C(\C)N(C=O)Cc1cnc(C)nc1N`, the “activation” value is 4.56% [at 26.5 µM] (inactive).

As to `O=c1c(O)c(-c2ccc(O)cc2O)oc2cc(O)cc(O)c12`, the “activation” value is 0.0326% (inactive).

As to `CC(=O)N(CC(O)CN(C(C)=O)c1c(I)c(C(=O)NCC(O)CO)c(I)c(C(=O)NCC(O)CO)c1I)c1c(I)c(C(=O)NCC(O)CO)c(I)c(C(=O)NCC(O)CO)c1I` (stereo not given), the “activation” value was 0.983% [at 26.5 µM] (inactive).

With `O=C1CCC(C2CCCCC2)CC1`, the “activation” value is -0.0442% (inactive).

As to `Cc1[nH]cnc1CN1CCc2c(c3ccccc3n2C)C1=O`, the “activation” value is -0.454% [at 26.5 µM] (inactive).

Regarding `NCC(=O)O`, the activation is -1.52% [at 11.8 µM] (inactive).

`COc1cccc(-c2ccc(/C=C\CN3CCCCCC3)cc2Cl)c1`: the “activation” value was -1.36% (inactive).

Consider `Nc1cccc2c(=O)[nH][nH]c(=O)c12`, for which the “activation” value is -0.366% (inactive).

Regarding `CCCCCCCCCCCCCC=O`, the activation is 0.0655% [at 5.23 µM] (inactive).

For the molecule `FC(F)(F)C(F)(F)C(F)(F)C(F)(F)CCI`, the “activation” value is 0.544% [at 26.5 µM] (inactive).

For `CCCOC(=O)c1ccc(C(=O)OCCC)nc1`, the “activation” value was 0.0119% (inactive).

Consider `C[n+]1ccccc1/C=N/O`, for which the “activation” value is -0.199% [at 26.5 µM] (inactive).

Turning to `CC[N+](CC)(CC)CCOc1cccc(OCC[N+](CC)(CC)CC)c1OCC[N+](CC)(CC)CC`, the “activation” value is 1.13% [at 26.5 µM] (inactive).

Take `CCCC(c1cc(C(C)(C)C)c(O)cc1C)c1cc(C(C)(C)C)c(O)cc1C`: the “activation” value was 1.29% (inactive).

`CCCCC(CC)CN1C(=O)C2C3C=CC(C3)C2C1=O` (stereo not given): the “activation” value was 0.261% (inactive).

Regarding `C#CC(C)(CC)OC(=O)c1ccccc1C(=O)O` (stereo not given), the “activation” value is -0.619% [at 26.5 µM] (inactive).

Turning to `Nc1c(N=Nc2ccc(-c3ccc(N=Nc4cc(S(=O)(=O)O)c5ccccc5c4N)cc3)cc2)cc(S(=O)(=O)O)c2ccccc12`, the “activation” value is 2.8% (inactive).

Take `O=C(O)Cc1csc(-c2ccc(Cl)cc2)n1`: the “activation” value was 1.69% [at 26.5 µM] (inactive).

As for `O=S(=O)(c1ccccc1)c1ccc(Cl)cc1`, the “activation” value was -2.11% (inactive).

In the case of `CCCCC1CCCCC(=O)O1` (stereo not given), the “activation” value is -0.616% (inactive).
